In PubChem BioAssay:
Records with an inconclusive call do not appear. Calls of active or inactive are those of the source. Cut-off read from the data, not from the text of the source, unless noted: active = inhibition above about 30%; inactive = the rest.

Tests used:
[1] = Her2 expression decrease, cell viability multiplex – SKBR3 breast tumor cells, AlphaScreen, ATP viability, primary screen (AID 461;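 active = Her2 level under about 52% in both replicate screens, with viability over 70% of control, limit read from the data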;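 for Her2 level: lower value means less Her2 protein in the cells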;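 for viability: percent of carrier control wells set as 100% viability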); details: SKBR3 Her2 protein level, 18-24 h, measured here: SKBR3 viability, ATP luminescence, at 10 µM
[2] = molecular target: Receptor tyrosine-protein kinase erbB-2 (Homo sapiens) (UniProt P04626); assay: as above; details: 18-24 h, at 10 µM, stronger effect = lower value
[3] = reduced viability of SK-BR-3 breast cancer cells – cell-based, 24 h, human, pilot screen (AID 572;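 active = viability at or below 10% of carrier control in both of two separate runs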;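 note: compound exposure lasted between 18 and 24 h rather than exactly 24 h; 100% = carrier-treated control wells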); details: SK-BR-3 viability, CellTiter-Glo luminescence, at 10 µM, stronger effect = lower value
[4] = HUVEC growth inhibition – cell-based, human, primary screen (AID 575;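 active = viability at or below 30% in both replicate assays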;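 note: 100% = median of untreated cell wells with 0.1% DMSO on each plate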); details: HUVEC proliferation, CellTiter-Glo luminescence, 72 h; at 10 µM; stronger effect = lower value
[5] = H69AR cell proliferation blockers – human, duplicate replicates, primary screen (AID 580;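 active = viability at or under a set limit in both replicates, limit being median viability minus 3 SD, cut at about 48% in these data, passing the limit was not always enough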;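 note: 100% = mean luminescence of untreated wells and 0% = no signal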); details: H69AR lung tumor cells viability, ATP luminescence, 72 h; at 10 µM; stronger effect = lower value
[6] = MRP1 drug-resistance reversers in H69AR cells – cell-based, doxorubicin co-treatment, pilot screen (AID 601;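 active = viability loss from added drug above about 55%, and viability with drug at most 40%, in both replicates, limit read from the data, passing the limit was not always enough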); details: CellTiter-Glo, 72 h, at 10 µM; for differential viability (reversal): stronger effect = higher value
[7] = yeast transport mutant growth inhibition pilot in 384-well plates, post-Golgi transport modulator project (AID 636; in the data active = inhibition above about 31%); details: absorbance 615 nm, about 18 h, stronger effect = higher value
[8] = growth suppression of yeast trafficking mutant, preliminary HTS, modulators of trafficking downstream of Golgi apparatus project, 1536-format plate, OD 615 nm (AID 637); details: yeast transport mutant growth, absorbance 615 nm, 18 h; stronger effect = higher value
[9] = S. cerevisiae growth inhibition in permissive medium (OD615), pilot counter-assay for S. cerevisiae lifespan shortening project, permissive growth control (AID 705;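 active = growth inhibition above 25% in both replicates, a cutoff set 3 SD above the mean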); details: OD615, 24 h, at 10 µM, stronger effect = higher value
[10] = S. cerevisiae growth inhibition in restrictive medium, OD615, pilot screen, restrictive growth control, yeast lifespan reduction project (AID 706;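 active = growth inhibition above a set limit, 3 SD over mean compound inhibition, in both replicates, cut at about 43% in these data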;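 note: modified DeaD lifespan yeast strain shifted to restrictive glucose medium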); details: OD615, 48 h, at 10 µM, stronger effect = higher value
[11] = doxorubicin toxicity protection in MRP-1 cells – H69AR cells, CellTiter-Glo, duplicate, MRP-1 activator project, pilot screen (AID 807;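 active = viability increase at or above a cutoff of the median across tested compounds plus 3 SD, cut at about 8.5% in these data, passing the limit was not always enough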;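 note: compound pretreatment 18-22 h then 72 h combined with doxorubicin; 0% = doxorubicin alone and 100% = vehicle without doxorubicin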); details: H69AR viability with doxorubicin, CellTiter-Glo luminescence; at 10 µM; stronger effect = higher value
[12] = viability of HCT116 without oncogenic beta-catenin – human colon tumor cells, pilot screen (AID 823;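 active = cell viability at or below a set limit in both duplicate runs, the limit being the all-compound median minus 4 SD, cut at about 23% in these data, passing the limit was not always enough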;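 note: 0% = wells killed by 20 µM Hyamine and 100% = untreated DMSO cell wells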); details: HCT116 beta-catenin knockout viability, CellTiter-Glo, 60 h; at 10 µM; stronger effect = lower value
[13] = viability of PTEN-null HCT116 cells – cell-based, HCT116 clonal line, CellTiter-Glo, pilot screen (AID 824;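 active = viability at or below 27.92% in each of two runs, the all-compound median minus 4 SD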;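 note: 0% = 20 µM Hyamine control and 100% = vehicle cell control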); details: HCT116 PTEN-deleted viability, 60 h, at 10 µM, stronger effect = lower value
[14] = RAM pathway blockade in budding yeast – dse1pr::URA3 reporter, 5-FOA selection, pilot screen (AID 869;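 active = inhibition over a set limit, the all-compound mean plus 3 SD, in both replicate runs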;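 note: 0% = DMSO wells with no growth and 100% = 10 µM 1-NA-PP1 with full growth; RAM network block rescues cells from 5-FOA so hits raise OD615 growth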); details: S. cerevisiae dse1pr::URA3 5-FOA growth, OD615, 2 d; at 10 µM; stronger effect = higher value; strain carries analog-sensitive mutant Cbk1 kinase
[15] = RAM signaling pathway blockade in yeast – S. cerevisiae, Pdr1DBD-CYC8 efflux-inhibited sensitized strain, primary screen (AID 1298;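 active = RAM network inhibition above 8.4% in each of two replicates, 3 SD over the compound average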;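 note: 0% = DMSO untreated cells without growth and 100% = 10 µM 1-NA-PP1 full growth; higher means more yeast growth rescued from 5-FOA killing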); details: S. cerevisiae cbk1-as DSE1-URA3 strain, 5-FOA growth OD615, 2 d; at 50 µM; stronger effect = higher value
[16] = H69AR cells + 2 uM doxorubicin, measured here: viability with 2 uM doxorubicin, stronger effect = lower value
[17] = H69AR cells, compound alone cytotoxicity

Chain of Receptor tyrosine-protein kinase erbB-2 (Homo sapiens) (P04626 whole entry, looked up): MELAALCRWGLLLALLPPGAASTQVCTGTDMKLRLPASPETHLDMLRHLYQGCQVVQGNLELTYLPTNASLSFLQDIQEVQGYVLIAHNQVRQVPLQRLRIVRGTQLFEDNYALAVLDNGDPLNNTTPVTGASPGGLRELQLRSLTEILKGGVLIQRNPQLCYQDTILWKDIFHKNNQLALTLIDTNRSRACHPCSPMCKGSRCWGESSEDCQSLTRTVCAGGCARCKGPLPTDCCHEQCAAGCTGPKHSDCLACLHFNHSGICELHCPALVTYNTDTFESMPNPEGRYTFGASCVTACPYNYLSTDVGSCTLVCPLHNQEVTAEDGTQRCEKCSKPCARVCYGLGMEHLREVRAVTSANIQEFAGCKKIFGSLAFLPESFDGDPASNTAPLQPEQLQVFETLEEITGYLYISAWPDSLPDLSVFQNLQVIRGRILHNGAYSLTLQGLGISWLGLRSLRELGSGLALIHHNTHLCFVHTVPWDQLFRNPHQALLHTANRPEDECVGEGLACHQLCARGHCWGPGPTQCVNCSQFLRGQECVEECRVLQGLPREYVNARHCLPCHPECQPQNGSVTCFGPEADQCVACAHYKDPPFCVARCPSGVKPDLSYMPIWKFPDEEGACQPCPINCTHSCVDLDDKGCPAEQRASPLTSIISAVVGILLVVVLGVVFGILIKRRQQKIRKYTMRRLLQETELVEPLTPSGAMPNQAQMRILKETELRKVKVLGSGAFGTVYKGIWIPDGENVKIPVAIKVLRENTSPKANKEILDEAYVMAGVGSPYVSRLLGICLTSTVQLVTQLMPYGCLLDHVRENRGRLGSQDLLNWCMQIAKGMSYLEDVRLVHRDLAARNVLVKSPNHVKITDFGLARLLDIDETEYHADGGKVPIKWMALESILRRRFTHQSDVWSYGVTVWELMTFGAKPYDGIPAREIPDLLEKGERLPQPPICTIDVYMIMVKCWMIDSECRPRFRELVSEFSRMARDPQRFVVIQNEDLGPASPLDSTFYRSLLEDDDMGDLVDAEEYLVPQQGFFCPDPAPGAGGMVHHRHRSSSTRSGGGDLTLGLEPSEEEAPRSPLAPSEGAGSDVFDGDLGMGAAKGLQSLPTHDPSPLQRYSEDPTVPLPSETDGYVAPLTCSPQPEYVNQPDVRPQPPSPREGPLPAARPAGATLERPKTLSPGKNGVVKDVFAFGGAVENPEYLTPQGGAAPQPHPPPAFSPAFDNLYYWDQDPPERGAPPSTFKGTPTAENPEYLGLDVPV

Row | SMILES | viability [1] | Her2 level [2] | viability [3] | viability [4] | viability [5] | differential viability (reversal) ([6]; H69AR cells + 2 uM doxorubicin) | viability [6, 16] | viability [6, 17] | inhibition [7] | inhibition [8] | growth inhibition [9] | growth inhibition [10] | viability increase [11] | viability [12] | viability [13] | inhibition [14] | RAM network inhibition [15]
1 | CCc1nn(CC(=O)NCCCN2CCc3ccccc3C2)c(=O)c2cc3sccc3n12 | 86% | 86.5% (inactive) | 86% (inactive) | 89.1% (inactive) | 77.5% (inactive) | -3.23% (inactive) | 80.8% | 77.5% | -3.46% (inactive) | 1% (inactive) | -2.08% (inactive) | -10.3% (inactive) | -4.54% (inactive) | 78.9% (inactive) | 79.9% (inactive) | 0.58% (inactive) | 1.52% (inactive)
2 | CCOC(=O)c1ccc(NCc2nc3ccccc3[nH]2)cc1 | 88.5% | 97% (inactive) | 88.5% (inactive) | 86% (inactive) | 105% (inactive) | 15.1% (inactive) | 89.7% | 105% | 0.93% (inactive) | -2.62% (inactive) | -1.66% (inactive) | -8.54% (inactive) | -5.9% (inactive) | 86.8% (inactive) | 76.8% (inactive) | 1.83% (inactive) | 2.11% (inactive)
3 | COCCNC(=O)c1cc(-c2cccs2)on1 | 97% | 77.5% (inactive) | 97% (inactive) | 84.9% (inactive) | 84.7% (inactive) | 23.6% (inactive) | 61.1% | 84.7% | -0.64% (inactive) | -4.17% (inactive) | -0.235% (inactive) | 2.31% (inactive) | -7.54% (inactive) | 67.3% (inactive) | 70.6% (inactive) | 0.105% (inactive) | 3.61% (inactive)
4 | O=C(CCCn1c(=O)c2sccc2n(Cc2cc(=O)n3ccccc3n2)c1=O)NCc1ccco1 | 82.5% | 126% (inactive) | 82.5% (inactive) | 87.7% (inactive) | 77% (inactive) | -2.97% (inactive) | 80% | 77% | 3.59% (inactive) | -4.33% (inactive) | -9.24% (inactive) | -2.77% (inactive) | -1.87% (inactive) | 91.3% (inactive) | 99.3% (inactive) | -0.225% (inactive) | 0.21% (inactive)
5 | Cc1ccnc(NC(=O)C2CCCN(S(=O)(=O)c3cnc[nH]3)C2)c1 (stereo not given) | 95.5% | 104% (inactive) | 95.5% (inactive) | 94.7% (inactive) | 105% (inactive) | 8% (inactive) | 97.4% | 105% | 0.8% (inactive) | -2.79% (inactive) | 1.41% (inactive) | -5.85% (inactive) | -1.81% (inactive) | 97.3% (inactive) | 96.1% (inactive) | 0.925% (inactive) | 3.67% (inactive)
